According to PubChem BioAssay (NCI):
Several values for one entry are separate records, joined by “and”; a condition that tells them apart may be missing. Identical values can stand only once. Compounds without any hit were thinned out: in the full panel of roughly 83,000, 20% have a hit.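 Single-concentration screen, 48 h exposure, 96-well plates. Endpoint: percent growth. Below 10 = active.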 Activity calls are given as the source filed them.

Tests used:
Experiment in all cases: NCI-60 one-dose screen, 48 h (100 = growth as untreated, 0 = no growth, -100 = all killed)
Conditions in all cases: 10 µM unless noted
HCT-15 colon = test system: HCT-15 colon
HT29 colon = test system: HT29 colon
SNB-75 CNS = test system: SNB-75 CNS
SNB-19 CNS = test system: SNB-19 CNS
U251 CNS = test system: U251 CNS
PC-3 prostate = test system: PC-3 prostate
SK-MEL-5 melanoma = test system: SK-MEL-5 melanoma
UACC-62 melanoma = test system: UACC-62 melanoma
LOX IMVI melanoma = test system: LOX IMVI melanoma
SK-MEL-28 melanoma = test system: SK-MEL-28 melanoma

Compound | growth (HCT-15 colon) | growth (HT29 colon) | growth (SNB-75 CNS) | growth (SNB-19 CNS) | growth (U251 CNS) | growth (PC-3 prostate) | growth (SK-MEL-5 melanoma) | growth (UACC-62 melanoma) | growth (LOX IMVI melanoma) | growth (SK-MEL-28 melanoma)
CCN(CC)CCOc1ccc2c(c1)C(=O)c1cc(OCCN(CC)CC)ccc1-2 | 78.2% (inactive) and 39% (inactive) | 8.16% (active) and 6.92% (active) | 74.9% (inactive) and 67.1% (inactive) | 83.9% (inactive) and 75.7% (inactive) | 53.6% (inactive) and 61.3% (inactive) | 70.6% (inactive) and 35.9% (inactive) | 95% (inactive) and 95.5% (inactive) | 105% (inactive) and 103% (inactive) | 52.3% (inactive) and 37.3% (inactive) | 123% (inactive) and 108% (inactive)
COc1ccc(-c2ncnc3c2ncn3C/C=C/CCl)cc1 | 61% (inactive) and 81.2% (inactive) | 84.6% (inactive) and 84.3% (inactive) | 128% (inactive) and 105% (inactive) | 87.8% (inactive) and 78.5% (inactive) | 64.2% (inactive) and 77.3% (inactive) | 83.8% (inactive) and 87% (inactive) | 85.7% (inactive) and 82.4% (inactive) | 76.6% (inactive) and 74% (inactive) | 54.2% (inactive) and 70.1% (inactive) | 98.4% (inactive) and 98.9% (inactive)
Cn1cc(-c2cc3c(Nc4ccc(CC(=O)Nc5cc(C(C)(C)C)on5)cc4)ncnc3[nH]2)cn1 | 17.5% (inactive) and 34.6% (inactive) | -8.17% (active) and -11.7% (active) | -44.8% (active) and -42.3% (active) | 2.07% (active) and 3.84% (active) | 0.087% (active) and -9.38% (active) | -21.4% (active) and 1.57% (active) | -50.7% (active) and 1.16% (active) | -77.9% (active) and -80% (active) | 1.91% (active) and 2.35% (active) | -20.2% (active) and -18.4% (active)
CCOC(=O)Nc1ccc2c(c1)/C(=N\NC(N)=S)c1ccccc1-2 | 22.1% (inactive) and 38.2% (inactive) | 29.6% (inactive) and 25.8% (inactive) | 70.2% (inactive) and 66.4% (inactive) | 78.4% (inactive) and 75.3% (inactive) | 52.6% (inactive) and 48.8% (inactive) | 42.5% (inactive) and 90.9% (inactive) | 38.1% (inactive) and 44.2% (inactive) | 37.3% (inactive) and 51.3% (inactive) | 54.4% (inactive) and 58.4% (inactive) | 50% (inactive) and 75.4% (inactive)
Clc1ccc(NC(Nc2ccc(Cl)cc2)C(Cl)(Cl)Cl)cc1 | 65.6% (inactive) and 88.7% (inactive) | 101% (inactive) and 98.4% (inactive) | 79.2% (inactive) and 105% (inactive) | 104% (inactive) and 112% (inactive) | 95% (inactive) and 110% (inactive) | 91.9% (inactive) | 91.3% (inactive) and 85.3% (inactive) | 9.46% (active) and 62.8% (inactive) | 74.5% (inactive) | 105% (inactive) and 114% (inactive)
COc1ccccc1NC(=O)OCC#CCOC(=O)Nc1ccccc1OC | 114% (inactive) and 88.6% (inactive) | 100% (inactive) and 103% (inactive) | 92.9% (inactive) and 84.7% (inactive) | 104% (inactive) and 88.7% (inactive) | 97.4% (inactive) and 96.4% (inactive) | 102% (inactive) and 89.3% (inactive) | 94.2% (inactive) and 88.6% (inactive) | 83.7% (inactive) and 73.2% (inactive) | 96.9% (inactive) and 100% (inactive) | 106% (inactive) and 88.1% (inactive)
CC(C)N=c1cc2n(-c3ccc(Cl)cc3)c3ccccc3nc-2cc1Nc1ccc(Cl)cc1 | 14.9% (inactive) and 21% (inactive) and 6.17% (active) | 0.808% (active) and 6.25% (active) and -28.1% (active) | 68.1% (inactive) and 53.7% (inactive) and 24.1% (inactive) | 49.1% (inactive) and 60.7% (inactive) and 36.4% (inactive) | 13.7% (inactive) and 33.5% (inactive) and 6.42% (active) | 22.2% (inactive) and 29.7% (inactive) and 8.73% (active) | 4.95% (active) and 12% (inactive) and -72.9% (active) | 36% (inactive) and 34.9% (inactive) and 32.9% (inactive) | -20.7% (active) and -48.6% (active) and -80.9% (active) | 67.7% (inactive) and 72.8% (inactive) and 57.9% (inactive)
O=C(CCl)c1ccc2c(c1)Nc1ccccc1S2 | 85.1% (inactive) and 21.2% (inactive) | 101% (inactive) and 95.6% (inactive) | 88.6% (inactive) and 102% (inactive) | 99.7% (inactive) and 98% (inactive) | 98% (inactive) and 92% (inactive) | 92.8% (inactive) and 104% (inactive) | 94.1% (inactive) and 99.5% (inactive) | 87.5% (inactive) | 79.1% (inactive) and 48.2% (inactive) | 106% (inactive) and 115% (inactive)
CC(=O)Oc1cc(C(=O)O)cc(OC(C)=O)c1OC(C)=O | 107% (inactive) and 101% (inactive) | 114% (inactive) and 96.5% (inactive) | 88.1% (inactive) and 90.2% (inactive) | 93.4% (inactive) and 108% (inactive) | 93.1% (inactive) and 105% (inactive) | 93.4% (inactive) and 95.5% (inactive) | 99.5% (inactive) and 101% (inactive) | 93.7% (inactive) and 103% (inactive) | 96.3% (inactive) and 96% (inactive) | 115% (inactive) and 99.3% (inactive)
Cc1cccc(/C=C\C(=O)c2ccccc2)c1 | 89% (inactive) and 101% (inactive) | 91.9% (inactive) and 98.7% (inactive) | 90.5% (inactive) and 112% (inactive) | 86.7% (inactive) and 103% (inactive) | 64.8% (inactive) and 91.7% (inactive) | 86.3% (inactive) and 82.7% (inactive) | 106% (inactive) and 95% (inactive) | 90.2% (inactive) and 105% (inactive) | 85.3% (inactive) and 93.5% (inactive) | 110% (inactive) and 120% (inactive)
CCOc1ccc2c(S(=O)(=O)O)cccc2c1[N+](=O)[O-] | 103% (inactive) and 108% (inactive) | 105% (inactive) and 117% (inactive) | 85.7% (inactive) and 93.8% (inactive) | 108% (inactive) and 112% (inactive) | 101% (inactive) and 99.9% (inactive) | 93.4% (inactive) and 87.4% (inactive) | 108% (inactive) | 101% (inactive) and 110% (inactive) | 105% (inactive) and 102% (inactive) | 113% (inactive) and 118% (inactive)
COc1cc2nc(N3CCN(C(=O)C4COc5ccccc5O4)CC3)nc(N)c2cc1OC (stereo not given) | 108% (inactive) and 97.5% (inactive) and 105% (inactive) | 71.4% (inactive) and 93.9% (inactive) | 71.3% (inactive) and 76.9% (inactive) and 92.7% (inactive) | 99.7% (inactive) and 96% (inactive) and 101% (inactive) | 91.8% (inactive) and 86.8% (inactive) and 99.1% (inactive) | 91.7% (inactive) and 93.1% (inactive) and 110% (inactive) | 92.2% (inactive) and 86.6% (inactive) and 101% (inactive) | 102% (inactive) and 101% (inactive) and 103% (inactive) | 88% (inactive) and 94.2% (inactive) and 98.7% (inactive) | 99.9% (inactive) and 102% (inactive) and 107% (inactive)
CCOC(=O)c1c(C)oc(C)c(C(=O)OCC)c1=O | 106% (inactive) and 102% (inactive) | 105% (inactive) and 106% (inactive) | 96.5% (inactive) and 99.5% (inactive) | 102% (inactive) and 90.2% (inactive) | 111% (inactive) and 101% (inactive) | 94.1% (inactive) and 88.6% (inactive) | 111% (inactive) and 104% (inactive) | 111% (inactive) and 96.6% (inactive) | 103% (inactive) and 97.3% (inactive) | 109% (inactive) and 112% (inactive)
COc1ccc(Cn2c(NCCN=C(N)N)nc(=O)n(Cc3ccc(F)cc3)c2=O)cc1 | 103% (inactive) and 106% (inactive) | 101% (inactive) and 100% (inactive) | 55.1% (inactive) and 22.7% (inactive) | 77.6% (inactive) and 78.7% (inactive) | 81.7% (inactive) | 83% (inactive) and 87.1% (inactive) | 98.7% (inactive) and 99.9% (inactive) | 112% (inactive) and 98.4% (inactive) | 96.2% (inactive) | 103% (inactive) and 97.9% (inactive)
